Experimental data from PubChem BioAssay.
The source made the active and inactive calls.

How the values were obtained:
[1] = system: Plasmodium falciparum Sir2 (PF13_0152, Sir2A); assay: pfSir2 binders on small-molecule microarrays, primary screen, biochemical, small-molecule microarray, 635 nm fluorescence (AID 1098); details: small-molecule microarray binding, fluorescence 635 nm; higher = more signal;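 also: score merges spot fluorescence intensity with its signal-to-noise ratio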
[2] = small-molecule microarray binders of probe aDKK1, primary screen, biochemical, biotinylated probe, 635/667 nm fluorescence (AID 1099); details: higher = more signal;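 also: score merges 667nm spot fluorescence with signal to noise across triplicate slides; reference of the scale not given here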
[3] = small-molecule microarray binders of probe aCHRDL2, primary screen, biochemical, biotinylated probe, 635/667 nm fluorescence (AID 1100); details: higher = more signal
[4] = splicing luciferase reporter signal modulators, primary screen, spliceosome inhibition project, cell-based, HEK293, splice +/- reporter (AID 1101); details: luminescence, 24 h, higher = more signal, called active from +8 up or from −8 down;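 also: HEK293 cells carrying a splicing-competent luciferase reporter gene; test concentration not given here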
[5] = target: Fibroblast growth factor 10 (Homo sapiens) (UniProt O15520); assay: FGF10 binders on small-molecule microarrays, primary screen, biochemical, small-molecule microarray, 635 nm fluorescence (AID 1102); details: FGF10 binding, fluorescence 635 nm, higher = more signal
[6] = system: glycogen synthase kinase-3 (GSK3A per assay name; protocol says GSK3B); assay: GSK3 binders on small-molecule microarrays, primary screen, biochemical, small-molecule microarray, 635 nm fluorescence, GSK3A (AID 1103); details: small-molecule microarray binding, fluorescence 635 nm; higher = more signal; also: the record names both GSK3A and GSK3B
[7] = target: Epidermal growth factor receptor (Homo sapiens) (UniProt P00533); assay: EGFR binders on small-molecule microarrays, primary screen, biochemical, small-molecule microarray, 635 nm fluorescence (AID 1104); details: EGFR binding, higher = more signal;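 also: score merges 667 nm emission intensity with spot signal to noise over triplicate slides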
[8] = target: Follistatin-related protein 3 (Homo sapiens) (UniProt O95633); assay: FSTL3 binders on small-molecule microarrays, primary screen, biochemical, small-molecule microarray, 635 nm fluorescence (AID 1105); details: FSTL3 binding, higher = more signal;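 also: score merges emission near 667 nm and signal to noise per printed spot across three slides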
[9] = target: Dickkopf-related protein 1 (Homo sapiens) (UniProt O94907); assay: DKK1 binders on small-molecule microarrays, primary screen, biochemical, small-molecule microarray, 635 nm fluorescence scan (AID 1106); details: DKK1 binding, higher = more signal;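 also: score merges emission near 667 nm with signal to noise over three replicate slides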
[10] = system: Inhibin beta A chain (activin A); assay: INHBA (activin A) binders on microarrays, primary screen, biochemical, small-molecule microarray, 635 nm fluorescence scan (AID 1107); details: small-molecule microarray binding, higher = more signal;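 also: mouse activin A protein probed at 4.33 µg/mL on printed slides; score merges bound-protein fluorescence near 667 nm with spot signal-to-noise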

Fibroblast growth factor 10 (Homo sapiens), sequence (O15520 whole entry, looked up): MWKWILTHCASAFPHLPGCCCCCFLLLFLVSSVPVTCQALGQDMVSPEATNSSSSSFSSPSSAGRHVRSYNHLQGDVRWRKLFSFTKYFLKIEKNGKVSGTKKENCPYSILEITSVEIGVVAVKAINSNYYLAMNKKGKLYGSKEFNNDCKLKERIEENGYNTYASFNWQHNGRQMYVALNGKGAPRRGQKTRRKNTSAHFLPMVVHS
Dickkopf-related protein 1 (Homo sapiens), sequence (O94907 whole entry, looked up): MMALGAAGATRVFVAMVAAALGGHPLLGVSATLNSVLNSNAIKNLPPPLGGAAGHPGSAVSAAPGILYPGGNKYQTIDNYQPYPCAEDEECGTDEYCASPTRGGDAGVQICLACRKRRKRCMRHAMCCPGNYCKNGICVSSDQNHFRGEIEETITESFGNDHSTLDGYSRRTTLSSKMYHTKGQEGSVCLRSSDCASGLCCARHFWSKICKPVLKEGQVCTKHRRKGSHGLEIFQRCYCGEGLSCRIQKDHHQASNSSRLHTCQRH
Epidermal growth factor receptor (Homo sapiens), sequence (P00533 whole entry, looked up): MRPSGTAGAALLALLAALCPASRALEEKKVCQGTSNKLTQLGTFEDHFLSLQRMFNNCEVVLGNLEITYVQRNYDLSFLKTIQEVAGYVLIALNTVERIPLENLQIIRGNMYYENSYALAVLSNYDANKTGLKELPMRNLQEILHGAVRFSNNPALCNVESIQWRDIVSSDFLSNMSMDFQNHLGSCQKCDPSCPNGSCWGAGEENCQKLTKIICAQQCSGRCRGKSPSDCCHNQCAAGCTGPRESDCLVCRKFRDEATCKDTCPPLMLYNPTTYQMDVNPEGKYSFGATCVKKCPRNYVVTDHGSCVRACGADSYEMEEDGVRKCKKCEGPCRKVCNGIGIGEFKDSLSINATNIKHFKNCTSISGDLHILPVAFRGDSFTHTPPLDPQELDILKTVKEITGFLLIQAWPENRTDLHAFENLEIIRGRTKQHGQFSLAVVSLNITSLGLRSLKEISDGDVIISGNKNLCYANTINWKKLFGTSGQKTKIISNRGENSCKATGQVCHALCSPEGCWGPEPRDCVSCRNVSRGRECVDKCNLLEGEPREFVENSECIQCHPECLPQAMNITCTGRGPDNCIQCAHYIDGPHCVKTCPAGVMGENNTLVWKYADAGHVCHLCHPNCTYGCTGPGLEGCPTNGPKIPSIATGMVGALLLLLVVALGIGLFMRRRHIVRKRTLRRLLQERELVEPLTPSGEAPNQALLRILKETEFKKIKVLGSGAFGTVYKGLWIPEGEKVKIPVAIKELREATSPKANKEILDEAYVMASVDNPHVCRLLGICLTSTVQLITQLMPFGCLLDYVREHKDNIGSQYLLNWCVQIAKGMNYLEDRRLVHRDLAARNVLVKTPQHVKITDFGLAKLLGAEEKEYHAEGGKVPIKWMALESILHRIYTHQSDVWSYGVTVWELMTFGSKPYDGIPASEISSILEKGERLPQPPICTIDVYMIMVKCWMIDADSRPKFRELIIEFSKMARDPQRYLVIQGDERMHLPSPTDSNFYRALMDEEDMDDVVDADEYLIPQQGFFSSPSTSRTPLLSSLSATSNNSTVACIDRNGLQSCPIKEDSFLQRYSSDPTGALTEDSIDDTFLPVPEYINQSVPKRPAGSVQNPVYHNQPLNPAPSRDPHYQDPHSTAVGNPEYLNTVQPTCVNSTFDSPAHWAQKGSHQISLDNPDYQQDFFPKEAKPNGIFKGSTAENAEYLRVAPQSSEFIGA
Follistatin-related protein 3 (Homo sapiens), sequence (O95633 whole entry, looked up): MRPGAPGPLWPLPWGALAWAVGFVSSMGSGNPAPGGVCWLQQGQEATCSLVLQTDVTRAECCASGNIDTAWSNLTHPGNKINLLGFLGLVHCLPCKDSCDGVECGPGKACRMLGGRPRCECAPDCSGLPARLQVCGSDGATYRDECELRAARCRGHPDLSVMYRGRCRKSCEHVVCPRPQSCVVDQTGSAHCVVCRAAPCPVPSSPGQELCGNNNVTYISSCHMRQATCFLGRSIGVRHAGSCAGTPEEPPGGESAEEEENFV

Compound | composite z-score [1] | composite z-score [2] | composite z-score [3] | z-score [4] | composite z-score [5] | composite z-score [6] | composite z-score [7] | composite z-score [8] | composite z-score [9] | composite z-score [10]
C#CCCCON=C1C[C@@H](O)[C@@H](O)[C@@H]2[C@@H]3C(=O)N([C@@H](C)c4ccccc4)C(=O)[C@@H]3CC[C@@H]12 | 0.563 | -0.292 | 0.0951 | -0.0154 (inactive) | -0.723 | -0.521 | 0.377 | -0.447 | -0.67 | 0.718
CCOC(=O)CCN1C(=O)[C@H]2[C@H]3[C@H](O)[C@H](O)CC(=NOCC=C(C)CCC=C(C)C)[C@@H]3CC[C@H]2C1=O | 0.255 | 0.333 | -0.202 | 0.0459 (inactive) | 1.15 | 0.659 | 1.17 | 0.825 | 0.606 | -0.259
CCOC(=O)NN=C1C[C@@H](O)[C@@H](O)[C@@H]2[C@@H]3C(=O)N(c4ccc(F)cc4F)C(=O)[C@@H]3CC[C@H]12 | -0.304 | -0.349 | -0.626 | -1.43 (inactive) | 0.158 | 0.544 | 0.742 | 0.438 | 0.871 | 0.0584
COC(=O)[C@@H]1CC[C@H](C)[C@@H](c2ccc(C)cc2)N1C(=O)c1ccc(C=NOC[C@H]2O[C@H](c3ccccc3)C=C[C@@H]2Oc2ccc(OC)cc2)cc1 | 0.198 | -0.0428 | -0.32 | -0.0767 (inactive) | 0.3 | -0.245 | 0.331 | -0.189 | 0.15 | 1.24
CCN1C(=O)[C@H]2[C@H]3[C@H](O)[C@H](O)CC(=NO[C@H](C)c4cn([C@H](CO)Cc5ccccc5)nn4)[C@@H]3CC[C@H]2C1=O | 0.955 | 0.245 | -0.681 | -0.05 (inactive) | 0.869 | 0.978 | 0.587 | 1.05 | 0.553 | -0.802
COC(=O)CC=C[C@@H](C)[C@@H](C=NOC(C)CN1CCCCc2nc(C)c(C)cc21)OC (stereo not given in full) | 0.519 | -0.343 | -0.613 | 0.854 (inactive) | -0.285 | 0.959 | 0.686 | 0.975 | 1.33 | 1.19
O=C1C=C[C@@H](O)[C@@H]2[C@@H]3C(=O)N(c4cccc(Oc5ccccc5)c4)C(=O)[C@@H]3CC[C@@H]12 | 0.378 | -0.147 | -0.597 | -0.856 (inactive) | 0.322 | 0.499 | 0.386 | 0.438 | 0.503 | -0.0914
CC(CCN1CCCc2nc(C)c(C)cc21)=NO[C@H](C)c1cn([C@@H]2COC[C@H]2O)nn1 | 0.389 | -0.156 | -0.519 | 0.169 (inactive) | 0.667 | 1.11 | 1.06 | 0.884 | 0.902 | 1.26
COC(OC)[C@@H](C)[C@H](OC)[C@@H](C)[C@H](OC)c1ccccc1 | -0.15 | -0.185 | -0.449 | -1.31 (inactive) | 0.0549 | -0.485 | 0.231 | 0.327 | 0.392 | 0.499
CC(=O)OC[C@H]1O[C@@H](ON=C2[C@H]3CCn4c(=O)n(-c5ccccc5)c(=O)n4[C@H]3[C@H](O)[C@@H]3O[C@H]23)[C@H](OC(C)=O)[C@@H](OC(C)=O)[C@@H]1OC(C)=O | 0.242 | -0.425 | -0.43 | 0.764 (inactive) | 0.614 | 0.913 | 0.519 | 0.387 | 0.731 | -0.1
CN1CCc2nc(-c3ccccc3)c(-c3ccccc3)cc2C1 | -0.0565 | -0.284 | -0.225 | 0.0199 (inactive) | 0.486 | 0.256 | 0.134 | 0.359 | 0.503 | 0.334
CCOC(=O)CCN1C(=O)[C@H]2[C@H]3[C@H](O)[C@H](O)CC(=NOCC(C)C)[C@@H]3CC[C@H]2C1=O | 0.816 | -0.823 | -1.74 | 0.66 (inactive) | -0.0809 | 1.06 | 0.406 | 1.04 | 1.78 | 1.28
CO[C@H]1COC(=O)[C@H](C)COC(=O)[C@H](C)NC(=O)CC=C[C@H]1C | 0.378 | -0.579 | -1.42 | 0.0547 (inactive) | 1.07 | 1.24 | 1.54 | 1.51 | 1.28 | 0.843
CO[C@@H]1[C@H](O)CO[C@H]1C=Cc1ccccc1 | 1.55 | -0.261 | -0.41 | -0.0979 (inactive) | 0.961 | -0.135 | 0.0571 | 0.211 | 0.365 | 0.512
COC(=O)CC=C[C@@H](C)[C@@H](C=NOC[C@@H](C)[C@H](OCc1ccccc1)C(C)C)NS(=O)(=O)c1ccc(C)cc1 | -0.196 | -0.439 | -0.75 | -0.21 (inactive) | -0.714 | -1.15 | -0.0573 | -0.888 | 0.0424 | 0.168
CO[C@@H]1COC(=O)[C@H](CCSC)NC(=O)CC=C[C@@H](C)COC(=O)[C@@H]2CCCN2C(=O)CC=C[C@H]1C | 0.275 | -0.337 | -0.584 | -0.595 (inactive) | 0.779 | 0.745 | 0.898 | 0.909 | 1.01 | 0.4
CC(=O)OC[C@H]1O[C@H](CC=NOC(C)CN2CCCc3nc(C)c(C)cc32)C=C[C@@H]1OC(C)=O (stereo not given in full) | 0.104 | -0.104 | -0.457 | 0.184 (inactive) | 0.708 | 0.961 | 0.383 | 0.834 | 0.578 | 0.8

Compound | composite z-score [1] | composite z-score [2] | composite z-score [3] | z-score [4] | composite z-score [5] | composite z-score [6] | composite z-score [7] | composite z-score [8] | composite z-score [9] | composite z-score [10]
CC(CCC(=O)OC[C@H]1O[C@H](C#Cc2ccccc2)C=C[C@@H]1Oc1ccc(C)cc1)=NOC(C)CN1CCCc2nc(C)c(C)cc21 (stereo not given in full) | 0.839 | -0.143 | -0.35 | 0.00662 (inactive) | 0.732 | 0.727 | 0.335 | 0.694 | 0.397 | 0.531
CCc1cc2c(nc1CC)CCN(CCC(C)=NOC(C)CN1CCCCc3nc(C)c(C)cc31)C2 (stereo not given) | 0.526 | -0.0521 | -0.215 | -0.242 (inactive) | 0.628 | 1.25 | 0.81 | 1.19 | 0.841 | 1.31
C[C@@H]1CC[C@H]2C(=O)O[C@@H](CN=[N+]=[N-])CN2[C@H]1c1ccc(Br)cc1 | 0.584 | 0.0195 | -0.669 | 0.659 (inactive) | 0.382 | 0.636 | 0.343 | 0.345 | 0.857 | 0.455
CC(C)CON=C1[C@H]2CCn3c(=O)n(C)c(=O)n3[C@H]2[C@H](O)[C@@H]2O[C@H]12 | 0.59 | -0.339 | -0.507 | 0.253 (inactive) | 0.401 | 0.481 | 0.377 | 0.703 | 0.708 | 0.283
COc1ccc(O[C@H]2C=C[C@@H](c3ccccc3)O[C@@H]2CON=C(C)CCN2CCCc3nc(C)c(C)cc32)cc1 | 0.625 | -0.325 | -0.156 | -0.204 (inactive) | 0.735 | 0.73 | 0.227 | 0.616 | 0.552 | 0.917
C=CC[C@@H]1C=C[C@H](ON=CC[C@@H]2C=C[C@H](OC(C)=O)[C@@H](COC(C)=O)O2)[C@@H](CO)O1 | 1.01 | 0.182 | -0.293 | 0.743 (inactive) | 0.262 | 0.765 | 0.661 | 1.17 | 0.764 | 0.211
CCOC(=O)[C@H](CC(C)C)NC(=O)CCC1CC(OC(=O)NCCc2ccc(F)cc2)CC2(CCCC(COC(=O)NCc3cccc(C(F)(F)F)c3)O2)O1 (stereo not given in full) | 0.581 | -0.211 | -0.51 | 0.478 (inactive) | 1.39 | 0.733 | 0.29 | 0.814 | 0.532 | -0.257
C[C@@H]1CC[C@H]2C(=O)OC(Cc3ccccc3)CN2[C@H]1c1ccc(Br)cc1 (stereo not given in full) | 0.413 | -0.193 | -0.312 | 0.264 (inactive) | 0.524 | 0.255 | 0.0012 | 0.141 | -0.0094 | 0.445
CCOC(=O)[C@H](Cc1ccccc1)NC(=O)CCC1CC(OC(=O)NCc2cccc3ccccc23)CC2(CCCC(COC(=O)NCCc3ccc(Cl)cc3)O2)O1 (stereo not given in full) | 0.519 | -0.217 | -0.603 | -0.84 (inactive) | 0.718 | 0.24 | 0.104 | 0.588 | 0.621 | 0.145
CO[C@@H](C1CCCCC1)[C@@H](C)[C@H](OCc1cccc(Br)c1)[C@@H](C)CO | -0.317 | -0.359 | -0.426 | 0.899 (inactive) | 0.512 | -0.314 | 0.823 | 0.171 | 0.385 | 0.247
CC(C)=CCCC(C)=CCON=C1C[C@@H](O)[C@@H](O)[C@@H]2[C@@H]3C(=O)N(Cc4ccc5c(c4)OCO5)C(=O)[C@@H]3CC[C@@H]12 | 0.769 | -0.268 | -0.451 | 0.0709 (inactive) | 1.01 | 0.579 | 0.696 | 1.03 | 0.915 | 1.3
CC(=O)OC[C@H]1O[C@H](CC=NOC(C)CN2CCCCc3nc(C)c(C)cc32)C=C[C@@H]1OC(C)=O (stereo not given in full) | 1.14 | -0.0799 | -0.199 | 0.375 (inactive) | 0.83 | 1.31 | 1.59 | 1.31 | 1.68 | 1.13
COCCNC(=O)OCC1CCCC2(CC(OC(=O)NCc3cccc4ccccc34)CC(CCC(=O)N[C@@H](C)C(=O)OC)O2)O1 (stereo not given in full) | 0.798 | -0.252 | -0.589 | -0.674 (inactive) | 1.06 | 1.22 | 0.709 | 0.781 | 0.735 | -0.0341
CO[C@@H]1COC(=O)CC=C[C@H](C)[C@H](OC)COC(=O)[C@@H]2CCCN2C(=O)CC=C[C@H]1C | 0.811 | -0.48 | -1.38 | -0.127 (inactive) | 0.487 | 0.562 | 1.15 | 1.25 | 1.52 | 1.14
COC(=O)C(C(=O)OC)C1CCCC(=O)C1 (stereo not given) | 0.377 | -0.207 | -0.618 | -0.388 (inactive) | 0.755 | 0.772 | 0.399 | 0.508 | 0.978 | 0.151
O=C1CCCC=C1C(O)C1CCCCC1 (stereo not given) | -0.895 | -0.214 | -0.476 | 0.301 (inactive) | 0.42 | -0.0973 | 0.309 | 0.324 | 0.165 | 0.615
CCOC(=O)CCN1C(=O)[C@H]2[C@H]3[C@H](O)[C@H](O)CC(=NNC(=O)OCc4ccccc4)[C@H]3CC[C@H]2C1=O | 0.108 | -0.467 | -1.17 | 0.325 (inactive) | -0.193 | -0.296 | 0.345 | 0.373 | 0.766 | 1.62
